This passage reports outcome results from PubChem BioAssay (Tox21).

Results filed as inconclusive are left out. Activity calls are given as the source filed them. Calls come from the whole dose curve; as a rule, active = well fitted cell-killing curve with a large enough effect in the repeat runs (not every such curve was filed as active); inconclusive = weak or mixed curves, or effect the other way; inactive = no such curve, though single readings can be large or run the other way.

The nature of this assay: qHTS assay to identify small molecule antagonists of the farnesoid-X-receptor (FXR) signaling pathway - cell viability counter screen (AID 743221). Note: nearly all actives have a fitted effect of over 50% in size. The note with it: FXR-bla HEK293T viability, CellTiter-Glo luminescence, 16 h; series mostly up to 62.6 µM. In outline: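 Multiplexed counter screen: viability of FXR-bla HEK 293T cells under agonist stimulation by chenodeoxycholic acid (50 uM, final) and test compound for 16 h at 37 C, measured by CellTiter-Glo luminescence in the reporter wells.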
For `O=C1c2ccccc2C(=O)N1CCl`, the outcome was inactive.
In the case of `CC(=O)CCCCn1c(=O)c2c(ncn2C)n(C)c1=O`, the outcome was inactive.
The result for `CCCCOC(=O)c1ccccc1` reads “inactive”; that for `Brc1ccc(-c2ccccc2)cc1`, “inactive”.
For the compound `CCOc1cc([N+](=O)[O-])c(OCC)cc1N1CCOCC1`, the compound was classed as inactive.
The result for `O=C(CCNNC(=O)c1ccncc1)NCc1ccccc1` reads “inactive”; that for `COc1ccc(-c2cc(=O)c3c(O)cc(O[C@@H]4O[C@H](CO[C@@H]5O[C@@H](C)[C@H](O)[C@@H](O)[C@H]5O)[C@@H](O)[C@H](O)[C@H]4O)cc3o2)cc1O`, “inactive”; that for `Cc1cccc2nccnc12`, “inactive”.
For `O=C(OCC1(COC(=O)c2cccnc2)CCCC(COC(=O)c2cccnc2)(COC(=O)c2cccnc2)C1O)c1cccnc1`, the compound was classed as inactive.
The result for `OC[C@H](Cc1cccc(O)c1)[C@H](CO)Cc1cccc(O)c1` reads “inactive”.
The result for `C=C(C)C(=O)OCCN(CC)CC` reads “inactive”.
Regarding `COCCc1ccc(OCC2CO2)cc1` (configuration not stated), the call was inactive.
The same measure for `COC(=O)c1ccccc1C(=O)c1ccc(OCCN2CCCCC2)cc1`: “inactive”; for `CC(C)=O`: “inactive”; for `O=C(O)c1cc(Br)c(O)c(Br)c1`: “inactive”.
The result for `CCNC(=O)C1CC(C)CCC1C(C)C` (configuration not stated) reads “inactive”.
The result for `O=C(O)c1cc(Cl)cc([N+](=O)[O-])c1Cl` reads “inactive”.
Turning to `CC1=C(C(=O)O)N2C(=O)[C@@H](NC(=O)[C@H](N)c3ccc(O)cc3)[C@H]2SC1`, the outcome was inactive.
`C[C@H](CCC(=O)O)[C@H]1CC[C@H]2[C@@H]3C(=O)C[C@@H]4CC(=O)CC[C@]4(C)[C@H]3CC(=O)[C@]12C`: the compound was classed as inactive.
Consider `NC(CO)C(=O)NNCc1ccc(O)c(O)c1O` (configuration not stated), for which the compound was called inactive.
The same measure for `COC(=O)[C@@H]1[C@H]2C[C@H]3c4[nH]c5ccccc5c4CCN3C[C@@H]2CC[C@@H]1O`: “inactive”.
For the compound `CCC(C)NC(N)=O` (configuration not stated), the call was inactive.
As for `COc1nccnc1NS(=O)(=O)c1ccc(N)cc1`, the call was inactive.
`O=C(NCCN1CCOCC1)c1ccc(Cl)cc1`: the outcome was inactive.
The result for `Cc1ccccc1OCC(O)CO` (configuration not stated) reads “inactive”.
As for `N[C@@H](CCC(=O)N[C@@H](CS)C(=O)NCC(=O)O)C(=O)O`, the result was inactive.
The same measure for `CN(CCOc1ccc(NS(C)(=O)=O)cc1)CCc1ccc(NS(C)(=O)=O)cc1`: “inactive”; for `COc1ccc2nc(SCc3ncc(C)c(OC)c3C)[nH]c2c1`: “inactive”.
The same measure for `CCCCCOC(=O)CCC`: “inactive”.
As for `CC(=O)Nc1cccc(C)c1`, the result was inactive.
As to `CC(C)OC(=O)CCCCC(=O)OC(C)C`, the compound was classed as inactive.
For `COC(=O)CCc1ccc(OCC(O)CNC(C)C)cc1` (configuration not stated), the call was inactive.
The same measure for `O=C(CCN1CCN(CCO)CC1)N1c2ccccc2Sc2ccc(C(F)(F)F)cc21`: “inactive”; for `CCOCCOCCOCC`: “inactive”.
For the compound `N[C@@H](CCC(=O)Nc1ccc([N+](=O)[O-])cc1)C(=O)O`, the call was inactive.
The same measure for `Cc1ccc2ccc(Cl)cc2n1`: “inactive”.
Take `NNc1nnc(NN)c2ccccc12`: the compound was called inactive.
